Source: PubChem
The entries come from a sample that favours hits as a whole.
Tg IFNy HTS – T. gondii growth inhibition under IFN-gamma; Toxoplasma gondii growth in IFN-gamma-treated host cells; stronger effect = lower value; activity change, negative = inhibition, % (test concentration not listed); 3.8% of 69,000 active; AID 1259416; in the data active means activity change below about -70%, passing the limit was not always enough;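 further: host cells are HeLa cells infected with Toxoplasma gondii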
An asterisk follows results filed as active; i = inactive; ! = not confirmed by another sample.

SMILES	Tg IFNy HTS
Cc1ccc(-c2cc3c(=O)n(Cc4nc(-c5ccc(OC(C)C)cc5)oc4C)ccn3n2)cc1	-73
Cc1noc(C(C)N(C)CC(=O)NCCc2ccc(Cl)cc2)n1 (stereo not given)	4
c1ccc(CNc2ccc(C3c4ccccc4Oc4ccccc43)cc2)cc1	-97*
COc1ccc(-n2c(=O)c(C(=O)NC3CCCC3)c(O)c3cccnc32)cc1	29
O=C(O)c1ccc(CC2CCCN(C(=O)C3CCS(=O)(=O)CC3)C2)cc1 (stereo not given)	11
CN(Cc1ccccn1)C1COC2(CCN(c3ncccn3)C2)C1 (stereo not given)	3
O=C1CSC(=O)N1C/C=C/CN1C(=O)CSC1=O	1
CC(C)CNC(=O)C1Cn2ccnc2C2(CCN(C(=O)C3CCOCC3)CC2)O1 (stereo not given)	13
CCCC(=O)Nc1ccc(-n2ccnc2-c2nccn2C)cc1OC	-5
CC[C@H](NC(=O)c1cccc(NCC(=O)O)c1)c1ccccc1	-36
Cc1cc(C)c(NC(=O)c2cccc(CN3CCCC(C(N)=O)C3)c2)c(C)c1 (stereo not given)	-46
Cc1ccccc1NC(=O)Cn1ncc2c(N3CCN(c4ccccc4)CC3)ncnc21	94
CN(C)C(=O)c1ccc2ncnc(N3CCCC3)c2c1	7
CCN1C(=O)CCc2cc(NC(=O)c3ccsc3)ccc21	84
Cn1ccnc1-c1nccn1Cc1ccncc1	3
Cc1cc(C)c2c(N)c(C(=O)Nc3cccc4ccccc34)sc2n1	2
COc1ccc(Oc2cccc(Cl)c2CNC(=O)CSCC(=O)O)cc1	31
C[C@@H]1CN([C@H](C)CO)S(=O)(=O)c2ccc(C#CCC3CCCC3)cc2O[C@@H]1CN(C)C(=O)c1cnccn1	-69
COCC(=O)Nc1cc(OC)c(OC)cc1C(=O)OC	18
O=C(Nc1ccccc1)N1CC(C(=O)N2CCOCC2)C2(CCOCC2)C1 (stereo not given)	5
O=C(Cn1ncc2c(N3CCCC3)ncnc21)Nc1ccc(OC(F)(F)F)cc1	0
Clc1ccc(CSc2nnc(Cc3ccccc3)o2)cc1	-38
O=C(c1cc2n(n1)CCN(C(=O)c1cccc3cnccc13)C2)N1CCCC1	-3
COc1cc(OC)cc(C(=O)NCCc2csc(-c3ccc(F)cc3)n2)c1	27
Cc1ccc(-c2cc(C(=O)N3CCSCC3)cc(S(=O)(=O)N3CCOCC3)c2)s1	16
SMILES	Tg IFNy HTS
Cc1cccc(CN2CCCC3(CCN(c4cncnc4)C3=O)C2)n1 (stereo not given)	-3
COc1ccc(C)cc1Nc1nc(-c2nnc(-c3ccc(Cl)cc3)o2)nc2ccccc12	89
CN(C)CCCN1c2ccccc2CCc2ccc(Cl)cc21	-70*!
O=C(O)Cn1c2c(c3ccccc31)CCC2	-92*
COCCCN1C(=O)N(Cc2ccc3ccccc3c2)C(=O)C12CCN(Cc1ccc(C)s1)CC2	-63
Cc1cc(C)c(S(=O)(=O)NCCc2sc(-c3cccc(F)c3)nc2C)c(C)c1	48
COc1ccc(CNc2n[nH]c(=S)s2)cc1	408
O=C(Nc1ccc(OC(F)(F)F)cc1)c1cnn(-c2ccc(Cl)cc2)c1C(F)(F)F	-86*
O=C(CSC(=O)c1ccco1)Nc1cc(C(F)(F)F)cc(C(F)(F)F)c1	-43
COc1ccc(CN(Cc2cccc(C)c2)C(=O)C2CCOCC2)cc1	-3
CNC(=O)[C@@H]1C[C@@H](N)CN1Cc1cccc(Oc2ccc(Cl)cc2)c1	-29
COc1ccc2c(c1)NC1(CCN(C(=O)c3ccc(Br)o3)CC1)c1cccn1-2	-79*
O=C(Nc1ccc(F)c(Cl)c1)c1c(O)c2cccnc2n(-c2cccc(F)c2)c1=O	-102*
C=CCN1C[C@H]2CN(Cc3ccccn3)CCC[C@@]2(C(=O)OCC)C1	-5
CCN(CC)S(=O)(=O)c1ccc2c(c1)cc(C(=O)NCCN1CCCC1)n2C	-48
Cc1cc(C)cc(NS(=O)(=O)c2cc3c4c(c2)CCN4C(=O)CC3)c1	-79*
CC(=O)Nc1ccc(OS(=O)(=O)C(F)(F)C(=O)N2CCCCC2)cc1	39
Cc1cccc(-c2nnc(-c3nc(N4CCCCC4C)c4ccccc4n3)o2)c1 (stereo not given)	27
CC(C)(C)CC(=O)NCCc1csc(-c2ccc(F)cc2)n1	34
CCCCC(=O)OCC(=O)[C@]1(O)Cc2c(O)c3c(c(O)c2[C@@H](O[C@H]2C[C@H](NC(=O)C(F)(F)F)[C@H](O)[C@H](C)O2)C1)C(=O)c1c(OC)cccc1C3=O	-73*
COc1ccc(OC)c(NC(=O)c2cncc(NS(=O)(=O)c3ccc(Br)cc3)c2)c1	19
O=C(CSCCOc1ccccc1)N1CCOCC1	55
Cc1cc(C)c(NC(=O)C(=O)NCCc2csc(-c3cccc(F)c3)n2)c(C)c1	-80*
C#C[C@]1(O)CCC2C3CCC4=Cc5oncc5C[C@]4(C)C3CC[C@@]21C (stereo not given in full)	-74*!
COc1ccc(NC(=O)CS(=O)CC(=O)Nc2ccc(N3CCOCC3)cc2)cc1 (stereo not given)	-1
SMILES	Tg IFNy HTS
CCc1ccc(C(=O)Nc2ccc(-c3nc(Cn4cc(C)cn4)c(C)o3)cc2)cc1	27
O=C(O)c1cncc(-c2cccc(-c3ccn[nH]3)c2)c1	88
COc1cncc(C(=O)Nc2ccc(Cl)cc2)c1	30
Cn1cc(C(=O)O)c(=O)c2ccccc21	-6
Cc1ccc(-c2nc(C)c(CCNC(=O)C(=O)Nc3cccc(C)c3C)s2)cc1	14
O=c1cc(N2CCOCC2)nc2c3ccccc3ccn12	-2
COc1ccccc1-c1noc(-c2c(O)c3cccc(Cl)c3[nH]c2=O)n1	-28
CC(=O)[C@H]1CC[C@H]2[C@@H]3CC=C4C[C@@H](O)CC[C@]4(C)[C@H]3CC[C@]12C	-74*
COc1ccc(-c2cc(N)nc3[nH]ccc23)cn1	-34
CN(C)c1ccc(CNC(=O)Cn2ncc3c(N4CCCCC4)ncnc32)cc1	31
Clc1ccc(-c2nn[nH]n2)cc1Cl	97
c1csc(-c2cnc(N3CCCC3)nc2-c2nccs2)c1	-8
O=C(CCC1CCCC1)N1CCC2(CC1)Nc1ccccc1-n1cccc12	-6
CN(c1ncccn1)C1COC2(CCCN(CC3CCOCC3)C2)C1 (stereo not given)	8
CNCCC=C1c2ccccc2CCc2ccccc21	-88*!
CCS(=O)(=O)c1cccc(-c2cc(C(=O)NC3CCN(C)CC3)c(C)c3[nH]c4ncc(C)cc4c23)c1	-80*
C=CCN1CCN(C)C2(CCN(C(=O)c3cnccn3)CC2)C1=O	2
COc1ccc(S(=O)(=O)N(C)C[C@@H]2OCCCC[C@H](C)Oc3ccc(NC(=O)Cc4ccccc4)cc3C(=O)N([C@@H](C)CO)C[C@H]2C)cc1	-125*
O=C(Nc1ccc(-c2nc(-c3ccccc3)co2)cc1)c1ccc(Cl)cc1	49
O=C(CN1CCC(n2nnc3cc(C(F)(F)F)ccc32)CC1)N1CCc2ccccc21	-81*
COc1ccccc1C(=O)Nc1ccc(-c2nc(Cn3nc(C)cc3C)c(C)o2)cc1	-85*
